Records with an inconclusive call do not appear. Active and inactive are the calls of the source. How the source made its calls, unless noted: active means hit-call score of the fitted dose curve at least 0.9, where 1 is the maximum; inconclusive means response in the unintended direction; inactive means score below 0.9.

This is an account of results in PubChem BioAssay (EPA / NIEHS).

The target in experiment [1] is human Peroxisome Proliferator-activated Receptor alpha (PPARa), PPARA (gene 5465) (UniProt Q07869). The experiment in a line: ATG_PPARa_TRANS: Attagene TRANS-FACTORIAL HepG2 Assay for human Peroxisome Proliferator-activated Receptor alpha (PPARa) (AID 2283001). A digest of the protocol: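 Gain-of-signal endpoint: reporter mRNA induction relative to DMSO, detected by fluorescent RT-PCR and capillary electrophoresis. HepG2 cells transiently carried GAL4-UAS-driven reporter units plus NR-Gal4 fusion; exposure lasted 24 h.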
human Peroxisome Proliferator-activated Receptor alpha (PPARa), PPARA (gene 5465), sequence (Q07869 whole entry, looked up, the tested form may be a part): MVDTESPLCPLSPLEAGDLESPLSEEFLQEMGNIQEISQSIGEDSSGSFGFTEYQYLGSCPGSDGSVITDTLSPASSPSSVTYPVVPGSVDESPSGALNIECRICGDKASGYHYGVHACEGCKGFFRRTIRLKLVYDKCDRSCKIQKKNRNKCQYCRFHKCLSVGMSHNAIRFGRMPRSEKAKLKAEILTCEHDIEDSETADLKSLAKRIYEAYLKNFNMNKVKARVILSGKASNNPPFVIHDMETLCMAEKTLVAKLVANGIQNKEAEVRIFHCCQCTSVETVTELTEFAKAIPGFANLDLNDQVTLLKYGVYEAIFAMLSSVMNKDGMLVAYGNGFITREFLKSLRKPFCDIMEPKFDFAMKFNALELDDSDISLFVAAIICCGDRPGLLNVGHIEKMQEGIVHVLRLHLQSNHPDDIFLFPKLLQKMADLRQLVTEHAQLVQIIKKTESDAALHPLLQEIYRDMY

The target in experiment [2] is human RAR-related Orphan Receptor beta (RORb), RORB (gene 6096) (UniProt Q92753). Description: ATG_RORb_TRANS: Attagene TRANS-FACTORIAL HepG2 Assay for human RAR-related Orphan Receptor beta (RORb) (AID 2283010). A digest of the protocol: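 Readout is reporter-gene mRNA induction, detected as fluorescence after RT-PCR and capillary electrophoresis, fitted for gain of signal against DMSO controls. Transiently transfected HepG2 liver cells carrying GAL4-UAS reporter constructs were treated for 24 hours.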
human RAR-related Orphan Receptor beta (RORb), RORB (gene 6096), sequence (Q92753 whole entry, looked up, the tested form may be a part): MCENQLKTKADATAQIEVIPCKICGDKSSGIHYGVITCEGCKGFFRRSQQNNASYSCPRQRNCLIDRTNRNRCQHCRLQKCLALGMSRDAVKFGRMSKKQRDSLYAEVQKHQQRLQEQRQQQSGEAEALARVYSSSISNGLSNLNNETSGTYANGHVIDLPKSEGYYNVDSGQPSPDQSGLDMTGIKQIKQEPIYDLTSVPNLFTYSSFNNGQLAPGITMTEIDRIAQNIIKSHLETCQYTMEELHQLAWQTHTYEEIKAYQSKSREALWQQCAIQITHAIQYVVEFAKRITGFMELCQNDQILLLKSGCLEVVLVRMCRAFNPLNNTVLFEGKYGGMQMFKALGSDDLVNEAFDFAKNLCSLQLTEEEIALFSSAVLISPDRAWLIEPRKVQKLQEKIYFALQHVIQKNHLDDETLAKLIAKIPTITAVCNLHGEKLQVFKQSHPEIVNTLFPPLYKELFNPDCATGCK

In experiment [3] the target is human RAR-related Orphan Receptor gamma (RORg), RORC (gene 6097) (UniProt P51449). The experiment in a line: ATG_RORg_TRANS: Attagene TRANS-FACTORIAL HepG2 Assay for human RAR-related Orphan Receptor gamma (RORg) (AID 2283011). The method, boiled down: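 HepG2 cells transiently transfected with GAL4-UAS reporter units and chimeric RORg-Gal4 construct; after 24 h chemical exposure, reporter mRNA measured by RT-PCR with fluorescent capillary electrophoresis, gain of signal fitted against DMSO.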
human RAR-related Orphan Receptor gamma (RORg), RORC (gene 6097), sequence (P51449 whole entry, looked up, the tested form may be a part): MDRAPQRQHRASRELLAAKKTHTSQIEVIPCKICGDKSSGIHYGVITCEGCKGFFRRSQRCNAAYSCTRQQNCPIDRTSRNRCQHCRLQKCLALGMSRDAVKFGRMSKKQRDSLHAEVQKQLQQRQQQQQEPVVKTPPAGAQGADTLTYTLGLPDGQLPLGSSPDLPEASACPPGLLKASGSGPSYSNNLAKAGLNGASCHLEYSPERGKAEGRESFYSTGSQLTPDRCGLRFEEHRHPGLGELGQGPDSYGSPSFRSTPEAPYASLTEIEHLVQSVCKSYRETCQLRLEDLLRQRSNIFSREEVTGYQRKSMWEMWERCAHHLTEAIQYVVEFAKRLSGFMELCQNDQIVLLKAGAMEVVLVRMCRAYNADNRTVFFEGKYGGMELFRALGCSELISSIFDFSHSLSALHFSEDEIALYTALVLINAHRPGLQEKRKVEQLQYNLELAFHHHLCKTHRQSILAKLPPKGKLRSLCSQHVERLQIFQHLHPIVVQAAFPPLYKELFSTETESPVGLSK

For experiment [4], the target named is human Retinoid X Receptor beta (RXRb), RXRB (gene 6257) (UniProt P28702). The experiment in a line: ATG_RXRb_TRANS: Attagene TRANS-FACTORIAL HepG2 Assay for human Retinoid X Receptor beta (RXRb) (AID 2283013). A digest of the protocol: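 Transfect HepG2 with GAL4-UAS multi-reporter constructs (chimeric NR-Gal4, TRANS format); dose compound 24 h; isolate RNA, RT-PCR, FAM primer extension, HpaI digest; quantify by capillary electrophoresis; positive direction vs DMSO.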
human Retinoid X Receptor beta (RXRb), RXRB (gene 6257), sequence (P28702 whole entry, looked up, the tested form may be a part): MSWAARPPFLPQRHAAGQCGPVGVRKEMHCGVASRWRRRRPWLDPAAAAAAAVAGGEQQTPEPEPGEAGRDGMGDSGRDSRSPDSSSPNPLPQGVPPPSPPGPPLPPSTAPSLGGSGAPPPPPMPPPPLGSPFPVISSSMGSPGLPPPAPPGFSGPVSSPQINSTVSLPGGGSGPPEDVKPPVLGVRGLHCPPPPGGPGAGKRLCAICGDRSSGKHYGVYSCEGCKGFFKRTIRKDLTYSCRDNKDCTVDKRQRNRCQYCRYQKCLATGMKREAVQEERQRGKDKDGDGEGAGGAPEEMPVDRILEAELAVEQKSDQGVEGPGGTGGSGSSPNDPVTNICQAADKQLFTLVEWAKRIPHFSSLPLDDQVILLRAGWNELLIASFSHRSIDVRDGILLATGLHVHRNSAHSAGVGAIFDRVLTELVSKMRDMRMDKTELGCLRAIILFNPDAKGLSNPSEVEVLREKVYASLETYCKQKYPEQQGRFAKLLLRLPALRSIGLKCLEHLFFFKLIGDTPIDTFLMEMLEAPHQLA

For experiment [5], the target named is Peroxisome proliferator-activated receptor gamma (Homo sapiens) (UniProt P37231). The experiment in a line: ATG_PPARg_TRANS: Attagene TRANS-FACTORIAL HepG2 Assay for human Peroxisome Proliferator-activated Receptor-gamma (PPARg) (AID 2283007). A digest of the protocol:
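Multiplexed reporter transcription units in HepG2, 24 h dosing, reporter transcripts quantified by fluorescent RT-PCR and capillary electrophoresis. Increase over DMSO scored.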

In experiment [6] the target is human Thyroid Receptor alpha (THRa1), THRA (gene 7067) (UniProt P10827). Description: ATG_THRa1_TRANS: Attagene TRANS-FACTORIAL HepG2 Assay for human Thyroid Receptor alpha (THRa1) (AID 2283014). The method, boiled down: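 HepG2 cells transiently transfected with chimeric NR-Gal4 and GAL4-UAS reporter units, dosed 24 h. Reporter mRNA quantified by RT-PCR, fluorescent labeling, HpaI digestion and capillary electrophoresis; gain-of-signal fit versus DMSO.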
human Thyroid Receptor alpha (THRa1), THRA (gene 7067), sequence (P10827 whole entry, looked up, the tested form may be a part): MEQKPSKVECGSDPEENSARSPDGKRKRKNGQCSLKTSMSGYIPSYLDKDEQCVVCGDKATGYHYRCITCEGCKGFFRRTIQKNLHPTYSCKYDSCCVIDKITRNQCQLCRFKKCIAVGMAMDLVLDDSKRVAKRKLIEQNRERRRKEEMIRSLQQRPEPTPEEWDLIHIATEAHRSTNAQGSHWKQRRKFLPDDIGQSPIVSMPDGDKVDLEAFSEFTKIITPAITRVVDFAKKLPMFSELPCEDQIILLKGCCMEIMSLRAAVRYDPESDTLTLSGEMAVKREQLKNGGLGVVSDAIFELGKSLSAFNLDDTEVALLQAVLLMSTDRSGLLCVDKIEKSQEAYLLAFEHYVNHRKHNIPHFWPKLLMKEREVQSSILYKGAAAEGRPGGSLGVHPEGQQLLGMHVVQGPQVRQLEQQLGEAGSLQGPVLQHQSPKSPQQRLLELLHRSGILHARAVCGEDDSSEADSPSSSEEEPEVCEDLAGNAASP

Experiment [7] concerns the target Retinoic acid receptor RXR-alpha (Homo sapiens) (UniProt P19793). The experiment in a line: ATG_RXRa_TRANS: Attagene TRANS-FACTORIAL HepG2 Assay for human Retinoid X Receptor alpha (RXRa) (AID 2283012). The method, boiled down:
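Transient transfection of human HepG2 with multiple GAL4-UAS reporter constructs; 24 h compound exposure; total RNA isolated, reverse-transcribed, PCR-amplified, 6-FAM labelled, HpaI-cut, resolved by capillary electrophoresis. Positive-direction fit versus DMSO.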

Experiment [8] has as its target Nuclear receptor subfamily 1 group I member 2 (Homo sapiens) (UniProt O75469). Description: ATG_PXR_TRANS: Attagene TRANS-FACTORIAL HepG2 Assay for human Pregnane X Receptor (PXR) (AID 2283008). The method, boiled down: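 HepG2 cells transiently transfected with multiple reporter units, here a PXR-GAL4 chimera driving a GAL4-UAS reporter; 24 h compound exposure. Reporter mRNA measured by RT-PCR, FAM labelling and capillary electrophoresis; gain of signal fitted against DMSO baseline.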

Experiment [9] has as its target human Peroxisome Proliferator-activated Receptor delta (PPARd), PPARD (gene 5467) (UniProt Q03181). The experiment in a line: ATG_PPARd_TRANS: Attagene TRANS-FACTORIAL HepG2 Assay for human Peroxisome Proliferator-activated Receptor delta (PPARd) (AID 2283002). The method, boiled down: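 HepG2 cells transiently transfected with multiplexed GAL4-UAS reporter units and exogenous chimeric NR-Gal4 proteins; 24 h compound exposure. Reporter mRNA measured by RT-PCR, 6-FAM labelling, HpaI digestion and capillary electrophoresis; gain of signal versus DMSO.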

Read-out in experiment [10]: Intercellular Adhesion Molecule 1 (ICAM1), ICAM1 (gene 3383)
The experiment in a line: BSK_3C_ICAM1: BioMAP Diversity Plus: 3C Assay for Intercellular Adhesion Molecule 1 (ICAM1) Biomarker Activity (AID 2283003; active means hit-call score of the fitted dose curve at least 0.9, where 1 is the maximum; inactive means score below 0.9). Conditions: primary human endothelial cells (HUVEC); actives raise or lower the signal. The method, boiled down:
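ICAM-1 levels measured by ELISA after HUVEC cultures in the 3C system had been dosed for 24 h. Gain or loss of signal relative to DMSO was fitted in both directions.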

A short description of experiment [11]: BSK_3C_Proliferation: Cell Proliferation Assessment in the BioMAP Diversity Plus: 3C Assay (AID 2283006; active means hit-call score of the fitted dose curve at least 0.9, where 1 is the maximum; inactive means score below 0.9;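 further: potency may reflect either rise or fall in cell number versus DMSO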). Conditions: primary human endothelial cells (HUVEC). The method, boiled down: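 Read-out is total protein by SRB absorbance at 560 nm, taken as a proxy for relative cell number. Primary human umbilical vein endothelium cultured below confluence was dosed for 48 h, TCA-fixed and SRB-stained; curves were fitted bidirectionally versus DMSO.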

Read-out in experiment [12]: E-selectin (Homo sapiens) (UniProt P16581)
Description: BSK_3C_Eselectin: BioMAP Diversity Plus: 3C Assay for Eselectin Biomarker Activity (AID 2283015; active means hit-call score of the fitted dose curve at least 0.9, where 1 is the maximum; inactive means score below 0.9). The conditions noted are these: primary human endothelial cells (HUVEC); actives raise or lower the signal. A digest of the protocol: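 Primary human umbilical vein endothelial cells (3C system), read 24 h after compound addition; E-selectin measured by ELISA. Bidirectional curve fitting against DMSO baseline; cytotoxicity by parallel SRB total-protein staining.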

Read-out in experiment [13]: Interleukin-1 alpha (IL1a), IL1A (gene 3552)
Description: BSK_BE3C_IL1a: BioMAP Diversity Plus: BE3C Assay for Interleukin-1 alpha (IL1a) Biomarker Activity (AID 2283016; active means hit-call score of the fitted dose curve at least 0.9, where 1 is the maximum; inactive means score below 0.9). Conditions: primary human bronchial epithelial cells; actives raise or lower the signal. The method, boiled down:
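BE3C primary human bronchial epithelium; cpd 24 h; IL-1a by ELISA; bidirectional fit vs DMSO; parallel SRB (0.1% SRB, 10% TCA fix, 560 nm) for cytotoxicity.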

Read-out in experiment [14]: Monocyte Chemoattractant Protein-1 (MCP1), CCL2 (gene 6347)
Description: BSK_3C_MCP1: BioMAP Diversity Plus: 3C Assay for Monocyte Chemoattractant Protein-1 (MCP1) Biomarker Activity (AID 2283017; active means hit-call score of the fitted dose curve at least 0.9, where 1 is the maximum; inactive means score below 0.9). The conditions noted are these: primary human endothelial cells (HUVEC); actives raise or lower the signal. A digest of the protocol: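 Human umbilical vein endothelial cells (3C system) exposed to chemicals for 24 h; MCP-1 quantified by ELISA against the DMSO baseline with bidirectional fitting, and parallel SRB staining used to assess cytotoxicity.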

Read-out in experiment [15]: Monocyte Chemoattractant Protein-1 (MCP1), CCL2 (gene 6347)
The experiment in a line: BSK_4H_MCP1: BioMAP Diversity Plus: 4H Assay for Monocyte Chemoattractant Protein-1 (MCP1) Biomarker Activity (AID 2283018; active means hit-call score of the fitted dose curve at least 0.9, where 1 is the maximum; inactive means score below 0.9). Conditions: primary human endothelial cells (HUVEC); actives raise or lower the signal. The method, boiled down: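 ELISA read-out of MCP-1 from human vascular endothelial primary cells taken at 24 hours after compound exposure. Activity was fitted in both directions relative to DMSO, which served as negative control.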

Read-out in experiment [16]: Human Leukocyte Antigen - DR isotype (HLADR), HLA-DRA (gene 3122)
The experiment in a line: BSK_3C_HLADR: BioMAP Diversity Plus: 3C Assay for Human Leukocyte Antigen - DR isotype (HLADR) Biomarker Activity (AID 2283019; active means hit-call score of the fitted dose curve at least 0.9, where 1 is the maximum; inactive means score below 0.9). The conditions noted are these: primary human endothelial cells (HUVEC); actives raise or lower the signal. A digest of the protocol:
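HUVEC monoculture, HLA-DR measured by ELISA 24 h after chemical dosing. Fitted bidirectionally against DMSO baseline; parallel SRB staining assessed cytotoxicity, with 3C proliferation read by SRB at 48 h.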

Read-out in experiment [17]: Interleukin-8 (IL8), CXCL8 (gene 3576)
Description: BSK_3C_IL8: BioMAP Diversity Plus: 3C Assay for Interleukin-8 (IL8) Biomarker Activity (AID 2283020; active means hit-call score of the fitted dose curve at least 0.9, where 1 is the maximum; inactive means score below 0.9). Conditions: primary human endothelial cells (HUVEC); actives raise or lower the signal. The method, boiled down: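 ELISA read-out of IL-8 from human umbilical vein endothelium, measured 24 h after chemical dosing. Activity is expressed relative to DMSO negative control, with both increases and decreases fitted.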

E-selectin (Homo sapiens), sequence (P16581 whole entry, looked up): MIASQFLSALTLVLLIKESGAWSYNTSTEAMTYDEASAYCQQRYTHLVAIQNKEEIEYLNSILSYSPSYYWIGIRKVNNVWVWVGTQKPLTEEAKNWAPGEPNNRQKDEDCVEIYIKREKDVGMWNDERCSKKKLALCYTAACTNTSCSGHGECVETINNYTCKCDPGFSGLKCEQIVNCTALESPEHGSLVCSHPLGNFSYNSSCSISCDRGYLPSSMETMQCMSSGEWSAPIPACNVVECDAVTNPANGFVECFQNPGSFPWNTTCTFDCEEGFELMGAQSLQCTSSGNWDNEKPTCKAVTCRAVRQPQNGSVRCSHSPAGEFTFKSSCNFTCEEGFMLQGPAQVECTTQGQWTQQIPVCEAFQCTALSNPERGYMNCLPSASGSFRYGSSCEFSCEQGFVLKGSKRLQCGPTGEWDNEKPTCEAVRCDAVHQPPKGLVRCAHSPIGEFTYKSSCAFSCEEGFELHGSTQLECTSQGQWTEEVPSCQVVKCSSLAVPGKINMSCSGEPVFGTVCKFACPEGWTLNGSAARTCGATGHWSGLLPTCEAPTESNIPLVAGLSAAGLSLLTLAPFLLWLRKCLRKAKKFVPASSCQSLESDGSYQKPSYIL
Retinoic acid receptor RXR-alpha (Homo sapiens), sequence (P19793 whole entry, looked up, the tested form may be a part): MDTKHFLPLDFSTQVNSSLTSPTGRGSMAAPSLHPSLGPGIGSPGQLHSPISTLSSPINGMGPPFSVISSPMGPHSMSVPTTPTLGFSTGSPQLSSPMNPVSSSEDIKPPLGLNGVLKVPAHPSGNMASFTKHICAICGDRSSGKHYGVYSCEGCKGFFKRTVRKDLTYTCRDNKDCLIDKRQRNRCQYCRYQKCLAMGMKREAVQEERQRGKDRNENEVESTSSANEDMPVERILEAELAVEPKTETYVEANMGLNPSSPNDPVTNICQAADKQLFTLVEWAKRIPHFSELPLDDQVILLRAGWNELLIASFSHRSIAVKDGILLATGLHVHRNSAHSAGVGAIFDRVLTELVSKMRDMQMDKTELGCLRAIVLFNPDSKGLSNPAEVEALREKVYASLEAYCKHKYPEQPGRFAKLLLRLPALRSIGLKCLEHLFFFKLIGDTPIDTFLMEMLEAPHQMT
Nuclear receptor subfamily 1 group I member 2 (Homo sapiens), sequence (O75469 whole entry, looked up, the tested form may be a part): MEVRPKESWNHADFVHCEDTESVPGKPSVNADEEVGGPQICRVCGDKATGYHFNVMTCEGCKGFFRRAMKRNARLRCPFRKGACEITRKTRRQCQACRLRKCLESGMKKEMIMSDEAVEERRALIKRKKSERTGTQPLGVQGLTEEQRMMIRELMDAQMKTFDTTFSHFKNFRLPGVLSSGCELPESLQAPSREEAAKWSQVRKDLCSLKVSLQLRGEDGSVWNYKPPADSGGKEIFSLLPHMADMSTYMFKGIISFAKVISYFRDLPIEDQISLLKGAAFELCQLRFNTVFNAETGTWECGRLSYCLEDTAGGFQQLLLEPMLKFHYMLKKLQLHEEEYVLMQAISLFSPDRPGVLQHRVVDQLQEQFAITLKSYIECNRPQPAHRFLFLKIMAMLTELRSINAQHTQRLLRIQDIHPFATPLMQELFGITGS
human Peroxisome Proliferator-activated Receptor delta (PPARd), PPARD (gene 5467), sequence (Q03181 whole entry, looked up, the tested form may be a part): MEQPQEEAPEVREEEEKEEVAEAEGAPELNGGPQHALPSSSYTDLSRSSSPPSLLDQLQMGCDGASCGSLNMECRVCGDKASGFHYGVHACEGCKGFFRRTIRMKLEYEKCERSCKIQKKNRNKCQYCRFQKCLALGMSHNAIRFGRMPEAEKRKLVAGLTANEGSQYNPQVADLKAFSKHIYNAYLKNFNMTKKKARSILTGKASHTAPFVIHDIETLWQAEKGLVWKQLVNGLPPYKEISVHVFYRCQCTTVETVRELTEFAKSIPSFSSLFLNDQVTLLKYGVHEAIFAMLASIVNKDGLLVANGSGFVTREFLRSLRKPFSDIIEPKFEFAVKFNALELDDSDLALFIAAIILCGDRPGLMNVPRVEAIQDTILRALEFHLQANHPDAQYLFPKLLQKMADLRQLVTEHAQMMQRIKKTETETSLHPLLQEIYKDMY
Peroxisome proliferator-activated receptor gamma (Homo sapiens), sequence (P37231 whole entry, looked up): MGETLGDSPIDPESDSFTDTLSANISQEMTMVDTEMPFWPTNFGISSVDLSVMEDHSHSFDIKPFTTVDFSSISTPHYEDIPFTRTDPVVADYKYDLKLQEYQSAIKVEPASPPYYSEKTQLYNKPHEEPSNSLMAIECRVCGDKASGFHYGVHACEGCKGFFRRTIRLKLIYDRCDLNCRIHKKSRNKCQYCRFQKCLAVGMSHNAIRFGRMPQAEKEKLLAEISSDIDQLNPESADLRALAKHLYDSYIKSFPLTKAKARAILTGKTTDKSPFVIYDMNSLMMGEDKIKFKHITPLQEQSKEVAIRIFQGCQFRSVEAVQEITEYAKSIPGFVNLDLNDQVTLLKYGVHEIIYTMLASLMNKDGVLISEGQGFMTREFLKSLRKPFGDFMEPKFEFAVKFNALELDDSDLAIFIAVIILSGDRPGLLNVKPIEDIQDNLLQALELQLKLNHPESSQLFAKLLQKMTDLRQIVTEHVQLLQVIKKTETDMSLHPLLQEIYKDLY

Turning to `CCCCCCCCCCCCN`, the compound was called inactive in [1], in experiment [2], in experiment [3] and in experiment [4].
For `COc1ccc(O)cc1`, the compound was called inactive in experiment [1], in [5] and in experiment [6].
Turning to `Cc1cccc(C)c1C`, the compound was called inactive in experiment [1], in [5], in experiment [2], in experiment [3], in [7] and in experiment [6].
Turning to `Nc1ccc(S(=O)(=O)O)c(N)c1`, the outcome in experiment [1] and in [4] was inactive.
As for `CC(=O)OCc1ccc2c(c1)OCO2`, the compound was classed as inactive in experiment [1], in experiment [8], in [2], in [3] and in experiment [4].
As to `CC(=O)Nc1ccc(CC(=O)O)cc1`, the outcome in experiment [1], in experiment [5], in experiment [2] and in experiment [7] was inactive.
For `OCC(CO)(CO)COCC(CO)(CO)CO`, the outcome in [1], in [8], in experiment [7] and in experiment [4] was inactive.
Consider `O=C(O)c1cccc(C(F)(F)F)c1`, for which the compound was called inactive in experiment [1], in experiment [5] and in experiment [7].
For the compound `CC1COc2ccccc2N1C(=O)C(Cl)Cl` (stereo not given), the compound was called inactive in experiment [9], in experiment [10], in experiment [5], in [7], in experiment [6] and in experiment [14]. Also, the result in [15] and in [17] was inactive. Besides, the AC50 is 5.24 µM (active) in experiment [11]; 6.46 µM (active) in experiment [8]; 20 µM (active) in experiment [12]; 5.26 µM (active) in experiment [13]; 7.04 µM (active) in experiment [16].
With `CCN(CC)CCOC(=O)c1ccc(N)cc1`, the compound was called inactive in experiment [1], in experiment [5], in experiment [2], in experiment [4] and in experiment [6].
Regarding `CC(C)(C)c1n[nH]c(=S)n(N)c1=O`, the compound was classed as inactive in [1], in [8], in experiment [4] and in experiment [6].
Consider `COc1ccc(Cl)cc1C`, for which the compound was classed as inactive in experiment [1], in experiment [8], in [3], in [7] and in experiment [6].
With `c1ccc2sc(SN(C3CCCCC3)C3CCCCC3)nc2c1`, the compound was classed as inactive in experiment [9], in [10], in experiment [5], in experiment [2], in experiment [4] and in experiment [6]. Besides, the outcome in experiment [13] and in [17] was inactive. Also, the half-maximal activity concentration (AC50) in [11] is 8.86 µM (active); in [8], 0.629 µM (active); in [12] it was 1.78 µM (active); in experiment [14] it was 10.1 µM (active); in [15], 4.34 µM (active); in [16] it was 10.2 µM (active).
As to `CC(C)[C@H]1CC[C@@H](C)CC1=O`, the compound was called inactive in experiment [1], in experiment [8], in experiment [2], in experiment [7] and in [4].
`c1ccc(CCCc2ccccn2)cc1`: the outcome in experiment [1] and in experiment [6] was inactive. Besides, the AC50 is 50.7 µM (active) in experiment [5] and 18.6 µM (active) in experiment [8].
As to `CCCCC/C=C/C=C/C=O`, the result in experiment [9], in experiment [8], in experiment [2], in experiment [7] and in [6] was inactive. Moreover, the AC50 in experiment [10] was 32.8 µM (active); in experiment [11], 20 µM (active); in [5], 9.8 µM (active); in experiment [12], 30.1 µM (active); in experiment [13] it was 20 µM (active); in experiment [14], 29.4 µM (active). Moreover, the AC50 in experiment [15] is 36.3 µM (active); in [16], 20 µM (active); in experiment [17], 31.8 µM (active).

Broadly, the AC50 is the midpoint of the concentration-response curve, whichever way the signal moves.
